Assay results: the supplement of paper PMC11732987, “Enantioselective OTUD7B fragment discovery through chemoproteomics screening and high-throughput optimisation” (Communications Chemistry, 2025)

Columns and labels:
Test in all cases: log2 ratio of Biotin-Ahx-Ub-VS probe labelling (fragment/DMSO); higher = less target engagement (more negative = stronger competition), active = hit call of the paper (q ≤ 0.05, log2 ratio ≤ -1)
Conditions in all cases: compound concentration: 200 uM; treatment time: 3 h
USP42 = molecular target: T1, USP42 (UniProt Q9H9J4)
T1 sequence (whole entry): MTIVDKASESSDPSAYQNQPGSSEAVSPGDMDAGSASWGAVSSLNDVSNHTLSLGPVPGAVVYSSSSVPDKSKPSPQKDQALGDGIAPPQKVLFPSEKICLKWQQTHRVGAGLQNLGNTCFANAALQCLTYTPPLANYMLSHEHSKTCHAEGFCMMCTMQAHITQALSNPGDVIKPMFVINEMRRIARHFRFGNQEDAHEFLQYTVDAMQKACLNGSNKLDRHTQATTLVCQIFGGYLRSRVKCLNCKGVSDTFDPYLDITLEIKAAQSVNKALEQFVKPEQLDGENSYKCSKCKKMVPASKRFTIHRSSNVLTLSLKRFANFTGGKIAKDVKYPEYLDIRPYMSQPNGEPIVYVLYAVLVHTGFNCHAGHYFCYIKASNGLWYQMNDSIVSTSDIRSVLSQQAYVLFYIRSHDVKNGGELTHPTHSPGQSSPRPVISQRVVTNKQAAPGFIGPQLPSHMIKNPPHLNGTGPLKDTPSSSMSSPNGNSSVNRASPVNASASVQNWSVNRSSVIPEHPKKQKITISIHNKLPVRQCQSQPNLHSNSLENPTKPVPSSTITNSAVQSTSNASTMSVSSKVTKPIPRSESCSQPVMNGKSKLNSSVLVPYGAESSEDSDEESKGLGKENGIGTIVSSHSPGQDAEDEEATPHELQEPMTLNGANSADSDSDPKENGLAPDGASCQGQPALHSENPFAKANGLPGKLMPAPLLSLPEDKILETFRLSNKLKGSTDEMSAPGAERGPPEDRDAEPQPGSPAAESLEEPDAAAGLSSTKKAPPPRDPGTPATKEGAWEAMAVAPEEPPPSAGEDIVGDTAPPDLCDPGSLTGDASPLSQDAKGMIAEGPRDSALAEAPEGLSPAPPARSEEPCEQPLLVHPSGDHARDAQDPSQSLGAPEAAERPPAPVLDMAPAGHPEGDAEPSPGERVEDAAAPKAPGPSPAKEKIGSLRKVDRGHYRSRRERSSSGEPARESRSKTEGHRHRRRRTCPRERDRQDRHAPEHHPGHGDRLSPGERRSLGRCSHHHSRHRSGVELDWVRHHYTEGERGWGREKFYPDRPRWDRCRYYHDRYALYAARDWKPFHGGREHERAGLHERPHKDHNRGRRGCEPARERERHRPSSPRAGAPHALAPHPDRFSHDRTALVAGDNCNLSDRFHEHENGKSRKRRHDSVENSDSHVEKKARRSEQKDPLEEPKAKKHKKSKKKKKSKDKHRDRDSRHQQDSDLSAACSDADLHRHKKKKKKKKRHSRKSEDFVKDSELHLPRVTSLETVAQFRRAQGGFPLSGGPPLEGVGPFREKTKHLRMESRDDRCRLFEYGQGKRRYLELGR
How it was run: (§1)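 In triplicate, 495 µg of HEK293T lysate per sample was incubated with fragment at 200 µM or vehicle for 3 h. Biotin-Ahx-Ub-VS was then added to 0.5 µM final for 1 h, and labelled DUBs were captured with NeutrAvidin, digested with LysC and trypsin, and measured by diaPASEF LC-MS/MS. Data are average log2 fragment/vehicle ratios by unpaired t-test from global-median-normalised Spectronaut label-free quantities, restricted to proteins with ≥2 unique peptides.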

USP46 = USP46 (UniProt P62068)
How it was run: as §1

USP47 = molecular target: T2, USP47 (UniProt Q96K76)
T2 sequence (whole entry): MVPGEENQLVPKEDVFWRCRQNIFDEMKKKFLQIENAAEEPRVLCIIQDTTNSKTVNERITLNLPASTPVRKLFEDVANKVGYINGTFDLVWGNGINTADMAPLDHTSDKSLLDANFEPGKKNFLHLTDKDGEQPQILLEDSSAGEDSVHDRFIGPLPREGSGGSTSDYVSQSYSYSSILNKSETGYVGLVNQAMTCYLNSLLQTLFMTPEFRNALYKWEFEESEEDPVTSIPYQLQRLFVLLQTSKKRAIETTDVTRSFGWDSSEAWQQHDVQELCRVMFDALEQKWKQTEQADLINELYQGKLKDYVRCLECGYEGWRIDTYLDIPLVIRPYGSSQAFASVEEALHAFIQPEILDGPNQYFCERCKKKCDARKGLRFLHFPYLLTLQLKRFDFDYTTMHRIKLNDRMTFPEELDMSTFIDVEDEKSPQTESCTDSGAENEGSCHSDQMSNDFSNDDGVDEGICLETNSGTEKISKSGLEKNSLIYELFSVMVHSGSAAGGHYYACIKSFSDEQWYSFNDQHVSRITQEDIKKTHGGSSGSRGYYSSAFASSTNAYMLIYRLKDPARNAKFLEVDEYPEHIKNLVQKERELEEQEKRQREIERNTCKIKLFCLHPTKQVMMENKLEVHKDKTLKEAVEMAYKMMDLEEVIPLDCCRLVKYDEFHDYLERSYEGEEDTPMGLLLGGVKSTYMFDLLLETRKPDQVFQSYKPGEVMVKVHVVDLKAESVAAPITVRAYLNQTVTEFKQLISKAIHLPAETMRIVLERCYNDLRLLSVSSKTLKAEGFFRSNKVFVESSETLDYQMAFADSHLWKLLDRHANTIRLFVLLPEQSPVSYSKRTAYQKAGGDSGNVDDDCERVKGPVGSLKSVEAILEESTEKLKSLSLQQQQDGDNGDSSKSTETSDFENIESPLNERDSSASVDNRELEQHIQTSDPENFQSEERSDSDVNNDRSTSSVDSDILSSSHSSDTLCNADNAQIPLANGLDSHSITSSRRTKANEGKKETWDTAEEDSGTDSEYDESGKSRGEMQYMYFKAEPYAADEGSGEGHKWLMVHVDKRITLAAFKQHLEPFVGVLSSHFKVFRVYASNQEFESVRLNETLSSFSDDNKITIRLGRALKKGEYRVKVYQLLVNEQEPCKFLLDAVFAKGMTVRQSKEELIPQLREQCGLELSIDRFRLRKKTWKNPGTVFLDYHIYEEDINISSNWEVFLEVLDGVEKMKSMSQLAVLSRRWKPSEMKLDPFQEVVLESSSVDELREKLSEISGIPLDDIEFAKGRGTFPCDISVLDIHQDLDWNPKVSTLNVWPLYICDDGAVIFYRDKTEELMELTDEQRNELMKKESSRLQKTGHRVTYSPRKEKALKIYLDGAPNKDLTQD
How it was run: as §1

USP48 = molecular target: T3, USP48 (UniProt Q86UV5)
T3 sequence (whole entry): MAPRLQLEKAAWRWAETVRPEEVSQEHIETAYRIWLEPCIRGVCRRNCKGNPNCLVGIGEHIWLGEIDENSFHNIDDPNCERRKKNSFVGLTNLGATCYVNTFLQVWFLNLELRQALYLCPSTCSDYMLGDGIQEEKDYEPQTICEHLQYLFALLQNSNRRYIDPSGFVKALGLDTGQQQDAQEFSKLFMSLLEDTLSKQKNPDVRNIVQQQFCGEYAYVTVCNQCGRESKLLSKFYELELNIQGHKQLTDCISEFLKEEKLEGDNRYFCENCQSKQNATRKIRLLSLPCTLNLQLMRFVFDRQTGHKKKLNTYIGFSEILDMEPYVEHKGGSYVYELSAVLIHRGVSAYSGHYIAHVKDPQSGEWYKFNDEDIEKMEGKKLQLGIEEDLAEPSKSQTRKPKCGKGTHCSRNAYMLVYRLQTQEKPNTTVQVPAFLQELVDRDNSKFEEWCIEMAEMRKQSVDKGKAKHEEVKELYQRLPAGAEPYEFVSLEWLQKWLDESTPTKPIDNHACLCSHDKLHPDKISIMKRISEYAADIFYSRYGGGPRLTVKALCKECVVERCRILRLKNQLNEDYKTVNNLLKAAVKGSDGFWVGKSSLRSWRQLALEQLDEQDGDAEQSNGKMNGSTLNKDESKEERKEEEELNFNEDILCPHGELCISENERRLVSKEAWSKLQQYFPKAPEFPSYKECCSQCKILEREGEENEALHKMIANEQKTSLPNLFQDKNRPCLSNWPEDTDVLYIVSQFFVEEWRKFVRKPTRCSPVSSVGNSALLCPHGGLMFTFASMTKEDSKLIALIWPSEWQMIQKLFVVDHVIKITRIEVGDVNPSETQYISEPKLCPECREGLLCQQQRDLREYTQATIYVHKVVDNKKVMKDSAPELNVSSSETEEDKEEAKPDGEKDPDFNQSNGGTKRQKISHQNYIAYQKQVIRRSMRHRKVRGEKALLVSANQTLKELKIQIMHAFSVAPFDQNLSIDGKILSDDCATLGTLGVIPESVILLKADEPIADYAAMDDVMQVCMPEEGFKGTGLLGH
How it was run: as §1

USP5 = molecular target: T4, USP5 (UniProt P45974)
T4 sequence (whole entry): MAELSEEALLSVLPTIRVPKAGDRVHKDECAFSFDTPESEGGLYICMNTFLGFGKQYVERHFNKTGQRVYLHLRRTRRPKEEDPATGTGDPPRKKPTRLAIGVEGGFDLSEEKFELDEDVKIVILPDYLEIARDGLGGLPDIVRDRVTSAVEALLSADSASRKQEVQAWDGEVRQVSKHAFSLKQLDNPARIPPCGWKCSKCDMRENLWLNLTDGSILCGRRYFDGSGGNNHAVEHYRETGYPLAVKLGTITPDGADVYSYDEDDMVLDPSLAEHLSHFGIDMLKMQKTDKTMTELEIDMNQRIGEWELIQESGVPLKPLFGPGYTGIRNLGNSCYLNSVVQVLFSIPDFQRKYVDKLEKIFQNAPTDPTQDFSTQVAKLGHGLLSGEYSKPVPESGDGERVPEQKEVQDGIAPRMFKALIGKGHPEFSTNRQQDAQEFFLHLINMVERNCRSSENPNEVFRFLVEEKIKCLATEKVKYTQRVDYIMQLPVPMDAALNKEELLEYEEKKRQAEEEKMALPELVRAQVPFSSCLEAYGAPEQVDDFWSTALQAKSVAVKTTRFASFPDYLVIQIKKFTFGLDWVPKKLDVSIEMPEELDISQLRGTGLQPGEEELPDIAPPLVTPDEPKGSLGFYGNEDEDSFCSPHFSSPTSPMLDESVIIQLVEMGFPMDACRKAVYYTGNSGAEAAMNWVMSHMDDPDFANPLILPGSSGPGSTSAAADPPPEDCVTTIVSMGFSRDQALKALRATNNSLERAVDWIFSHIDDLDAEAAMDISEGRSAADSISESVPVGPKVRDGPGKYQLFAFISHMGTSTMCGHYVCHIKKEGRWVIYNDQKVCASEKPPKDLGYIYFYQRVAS
How it was run: as §1

USP54 = USP54 (UniProt Q70EL1)
How it was run: as §1

USP7 = USP7 (UniProt Q93009)
How it was run: as §1

USP8 = molecular target: T5, USP8 (UniProt P40818)
T5 sequence (whole entry): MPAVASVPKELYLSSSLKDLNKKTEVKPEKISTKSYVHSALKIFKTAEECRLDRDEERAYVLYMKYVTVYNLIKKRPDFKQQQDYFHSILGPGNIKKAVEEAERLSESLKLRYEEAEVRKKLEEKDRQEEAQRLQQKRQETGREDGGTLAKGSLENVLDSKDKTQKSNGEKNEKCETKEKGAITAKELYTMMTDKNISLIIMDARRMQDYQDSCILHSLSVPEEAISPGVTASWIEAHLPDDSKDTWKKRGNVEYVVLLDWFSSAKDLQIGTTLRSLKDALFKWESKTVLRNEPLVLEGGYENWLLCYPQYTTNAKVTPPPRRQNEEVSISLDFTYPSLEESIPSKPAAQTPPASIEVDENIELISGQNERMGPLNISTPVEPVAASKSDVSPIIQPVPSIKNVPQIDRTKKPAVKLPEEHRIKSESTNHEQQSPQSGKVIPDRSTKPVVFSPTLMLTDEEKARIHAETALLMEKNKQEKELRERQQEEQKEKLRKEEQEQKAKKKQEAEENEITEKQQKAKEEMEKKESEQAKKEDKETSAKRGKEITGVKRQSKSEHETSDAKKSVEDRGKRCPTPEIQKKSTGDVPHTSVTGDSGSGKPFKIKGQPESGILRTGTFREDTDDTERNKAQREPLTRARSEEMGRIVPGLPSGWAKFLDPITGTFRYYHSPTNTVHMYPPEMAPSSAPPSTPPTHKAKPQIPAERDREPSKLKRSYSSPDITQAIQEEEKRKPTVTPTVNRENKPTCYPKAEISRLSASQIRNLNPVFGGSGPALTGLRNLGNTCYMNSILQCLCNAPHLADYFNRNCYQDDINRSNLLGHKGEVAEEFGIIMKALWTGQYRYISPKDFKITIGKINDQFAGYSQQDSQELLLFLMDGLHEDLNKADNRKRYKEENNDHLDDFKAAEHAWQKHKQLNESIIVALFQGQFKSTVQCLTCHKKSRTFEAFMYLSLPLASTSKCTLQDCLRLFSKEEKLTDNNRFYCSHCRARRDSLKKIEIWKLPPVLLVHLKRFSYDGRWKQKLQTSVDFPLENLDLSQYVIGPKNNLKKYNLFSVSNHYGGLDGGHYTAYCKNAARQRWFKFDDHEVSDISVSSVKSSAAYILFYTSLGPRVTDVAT
How it was run: as §1

Measured: log2 ratio of Biotin-Ahx-Ub-VS probe labelling

Sequence of USP7 (Q93009 whole entry, looked up): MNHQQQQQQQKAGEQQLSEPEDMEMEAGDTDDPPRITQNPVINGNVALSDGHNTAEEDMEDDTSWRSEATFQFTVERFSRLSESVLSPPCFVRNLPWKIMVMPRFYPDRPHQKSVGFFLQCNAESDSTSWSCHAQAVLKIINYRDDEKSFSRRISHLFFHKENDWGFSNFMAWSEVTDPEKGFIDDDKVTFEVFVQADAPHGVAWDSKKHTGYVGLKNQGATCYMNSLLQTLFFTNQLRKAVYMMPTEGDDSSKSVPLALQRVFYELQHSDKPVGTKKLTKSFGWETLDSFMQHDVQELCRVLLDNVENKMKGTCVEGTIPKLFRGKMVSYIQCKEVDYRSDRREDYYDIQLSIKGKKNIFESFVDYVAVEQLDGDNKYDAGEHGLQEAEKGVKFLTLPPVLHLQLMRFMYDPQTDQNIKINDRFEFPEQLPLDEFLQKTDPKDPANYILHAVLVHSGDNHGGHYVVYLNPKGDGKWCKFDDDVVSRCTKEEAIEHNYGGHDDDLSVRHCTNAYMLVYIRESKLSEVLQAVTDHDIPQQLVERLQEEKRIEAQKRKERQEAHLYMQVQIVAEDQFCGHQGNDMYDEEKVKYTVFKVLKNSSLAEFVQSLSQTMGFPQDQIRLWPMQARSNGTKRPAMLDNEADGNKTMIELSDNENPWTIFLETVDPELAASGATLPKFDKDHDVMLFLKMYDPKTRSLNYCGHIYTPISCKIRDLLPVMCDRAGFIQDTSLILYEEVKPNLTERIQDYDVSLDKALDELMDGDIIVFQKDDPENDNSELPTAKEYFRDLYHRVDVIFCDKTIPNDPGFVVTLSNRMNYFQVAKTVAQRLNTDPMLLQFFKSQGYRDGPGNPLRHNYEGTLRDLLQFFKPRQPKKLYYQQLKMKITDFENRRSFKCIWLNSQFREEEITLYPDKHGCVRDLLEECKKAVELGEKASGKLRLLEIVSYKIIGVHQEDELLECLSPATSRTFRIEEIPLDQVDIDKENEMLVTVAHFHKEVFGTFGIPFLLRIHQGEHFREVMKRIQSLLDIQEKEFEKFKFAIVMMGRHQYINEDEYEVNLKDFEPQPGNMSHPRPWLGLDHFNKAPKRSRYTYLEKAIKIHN
Sequence of USP46 (P62068 whole entry): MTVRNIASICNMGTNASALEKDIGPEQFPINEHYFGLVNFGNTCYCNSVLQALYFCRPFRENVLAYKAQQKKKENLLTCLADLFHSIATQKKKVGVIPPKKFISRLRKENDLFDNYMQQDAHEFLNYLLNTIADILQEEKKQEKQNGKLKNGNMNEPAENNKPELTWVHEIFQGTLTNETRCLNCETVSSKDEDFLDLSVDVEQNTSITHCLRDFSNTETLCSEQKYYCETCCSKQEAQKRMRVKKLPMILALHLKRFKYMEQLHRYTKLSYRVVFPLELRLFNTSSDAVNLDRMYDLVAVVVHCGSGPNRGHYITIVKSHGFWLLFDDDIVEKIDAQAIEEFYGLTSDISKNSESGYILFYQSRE
Sequence of USP54 (Q70EL1 whole entry): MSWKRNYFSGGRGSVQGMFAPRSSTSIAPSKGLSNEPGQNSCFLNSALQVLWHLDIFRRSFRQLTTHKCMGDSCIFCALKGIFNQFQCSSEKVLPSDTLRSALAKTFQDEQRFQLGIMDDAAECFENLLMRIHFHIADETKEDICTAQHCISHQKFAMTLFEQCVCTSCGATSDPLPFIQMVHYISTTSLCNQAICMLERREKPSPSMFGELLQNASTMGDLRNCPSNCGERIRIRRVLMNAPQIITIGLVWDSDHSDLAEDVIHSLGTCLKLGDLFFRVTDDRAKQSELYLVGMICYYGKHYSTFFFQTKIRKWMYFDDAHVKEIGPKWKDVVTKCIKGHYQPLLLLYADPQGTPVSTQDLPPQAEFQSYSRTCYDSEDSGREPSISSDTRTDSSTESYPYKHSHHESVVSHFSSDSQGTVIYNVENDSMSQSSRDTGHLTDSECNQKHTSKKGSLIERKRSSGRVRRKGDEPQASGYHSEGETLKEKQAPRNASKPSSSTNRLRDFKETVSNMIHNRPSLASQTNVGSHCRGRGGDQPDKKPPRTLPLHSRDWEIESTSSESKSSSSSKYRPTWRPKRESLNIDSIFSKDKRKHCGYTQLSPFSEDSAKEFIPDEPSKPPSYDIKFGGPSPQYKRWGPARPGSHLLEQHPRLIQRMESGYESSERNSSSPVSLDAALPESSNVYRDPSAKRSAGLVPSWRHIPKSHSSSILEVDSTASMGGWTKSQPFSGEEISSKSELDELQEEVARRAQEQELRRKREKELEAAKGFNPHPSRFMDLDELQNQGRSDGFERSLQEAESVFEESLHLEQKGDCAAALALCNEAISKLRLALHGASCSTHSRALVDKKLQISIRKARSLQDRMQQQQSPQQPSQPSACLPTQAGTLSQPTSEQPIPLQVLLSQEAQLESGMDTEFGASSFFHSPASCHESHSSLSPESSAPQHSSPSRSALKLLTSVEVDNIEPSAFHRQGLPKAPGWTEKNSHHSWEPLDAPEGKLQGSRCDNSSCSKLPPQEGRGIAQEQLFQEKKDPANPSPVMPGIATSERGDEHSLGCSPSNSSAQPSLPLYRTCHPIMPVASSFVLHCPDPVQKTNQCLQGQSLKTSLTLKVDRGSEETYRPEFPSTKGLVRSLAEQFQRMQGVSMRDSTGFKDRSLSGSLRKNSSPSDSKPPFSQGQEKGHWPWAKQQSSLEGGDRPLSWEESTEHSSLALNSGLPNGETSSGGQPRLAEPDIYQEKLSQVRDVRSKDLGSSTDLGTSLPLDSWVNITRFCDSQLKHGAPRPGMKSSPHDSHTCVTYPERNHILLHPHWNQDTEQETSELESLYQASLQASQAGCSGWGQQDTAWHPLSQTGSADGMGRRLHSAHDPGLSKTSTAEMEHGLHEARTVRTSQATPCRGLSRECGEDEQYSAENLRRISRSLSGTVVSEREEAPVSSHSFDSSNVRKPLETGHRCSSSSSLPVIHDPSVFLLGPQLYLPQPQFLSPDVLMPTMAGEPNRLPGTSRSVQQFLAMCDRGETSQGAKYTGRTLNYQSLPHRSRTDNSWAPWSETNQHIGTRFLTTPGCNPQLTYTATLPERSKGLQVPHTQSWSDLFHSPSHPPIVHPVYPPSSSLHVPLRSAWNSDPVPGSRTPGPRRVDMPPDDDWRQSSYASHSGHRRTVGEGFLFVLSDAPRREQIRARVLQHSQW

CN(CCC(O)c1ccc(Br)cc1)C(=O)CCl (stereo not drawn)
inactive: USP42 0.556 | USP46 -0.218 | USP47 -0.526 | USP48 -0.691 | USP5 -0.00644 | USP54 0.00894 | USP7 -0.612 | USP8 -0.072
